Results on 97 compounds are retold here after PubChem BioAssay AID2315 (National Center for Advancing Translational Sciences (NCATS), 2010).

Hit rate of the full screen: of about 290,000 compounds, about 27,000 (9.3%) were called active. Cut-off read from the data, not from the text of the source: active = inhibition mostly above about 28% (no sharp cut-off); inactive = mostly below about 43%. The sample as a whole holds a higher share of actives than the screen did.

The assay in a line: A qHTS for Small Molecule Inhibitors of Shiga Toxin. For inhibition: 0% is about no effect. As to conditions: Vero cells, Shiga toxin protein synthesis inhibition reporter; at 38.7 µM, active compounds read high. (Quantitative high-throughput screening tests each substance at several concentrations.)
As to `CCOCCCNc1c(CC)c(C)c(C#N)c2nc3ccccc3n12`, the inhibition was -5.72% (inactive).

Consider `CCc1cccc(NC(=O)CCNS(=O)(=O)c2cccc3nonc23)c1`, for which the inhibition is -3.23% (inactive).

Consider `COc1ccc(NC(=O)c2cnc(NS(=O)(=O)c3ccccc3)nc2)cc1`, for which the inhibition is -13.6% (inactive).

With `c1ccc(-c2csc(N3CCc4ccccc4C3)n2)cc1`, the inhibition is 57.4% (inactive).

Consider `CN(c1ccccc1)c1ccc(/C=c2\s/c(=C(/C#N)C(=O)C(C)(C)C)n(Cc3ccco3)c2=O)cc1`, for which the inhibition was -15.7% (inactive).

On to `Cc1cccc(C)c1NC(=S)N1CCCCCC1`, for which the inhibition was -6.49% (inactive).

`CCS(=O)(=O)Nc1ccc(C(=O)NCCSc2ccccc2)cc1`: the inhibition was 79.2% (active).

Regarding `CCOc1ccc(NC(=O)C/C(C)=N/NC(=O)Cc2cccs2)cc1`, the inhibition is 2.74% (inactive).

On to `O=C(NCc1ccco1)c1ccc([N+](=O)[O-])cc1Cl`, for which the inhibition was -6.09% (inactive).

`Cc1cc(C)c(S(=O)(=O)c2ccc(F)cc2C)c(=O)[nH]1`: the inhibition is 3.7% (inactive).

As for `COc1ccc(CCNS(=O)(=O)c2cn(C)nc2C)cc1`, the inhibition is 16.1% (inactive).

With `CN(C)/C=C(/C(=O)c1ccccc1)S(=O)(=O)c1ccc(Cl)cc1`, the inhibition is 13.2% (inactive).

On to `N#Cc1cccc(CSc2ncnc(N)n2)c1`, for which the inhibition was 3.32% (inactive).

For `O=C(NCCc1ccccc1)C1CCN(S(=O)(=O)c2ccc(Br)s2)CC1`, the inhibition is 9.64% (inactive).

Consider `COC(=O)c1cccc(N(CC(=O)NCC2CCCO2)C(=O)CCC(=O)Nc2cc(C)on2)c1` (configuration not stated), for which the inhibition was -11.3% (inactive).

As to `Cc1ccc(-c2nnc(-c3ccc(NC(=O)c4cccs4)cc3)o2)cc1`, the inhibition is -3.6% (inactive).

For the compound `COc1ccc(CNC(=O)Cc2ccc(-c3ccccc3)cc2)cc1OC`, the inhibition was -1.2% (inactive).

On to `O=C(Nc1ccn(Cc2ccccc2)n1)c1cccc(F)c1`, for which the inhibition was 63.4% (active).

Regarding `CCc1cc2c(=O)n(-c3ccccc3)c(SCC(=O)O)nc2s1`, the inhibition was -7.15% (inactive).

As for `C/C(=N\NC(=O)CC(C)C)c1c(C(F)(F)F)[nH]n(-c2nc3ccccc3s2)c1=O`, the inhibition is 65.9% (active).

Take `Cc1nc2ccc(S(=O)(=O)N(C)CC(=O)NC(C)c3ccccc3)cc2s1` (configuration not stated): the inhibition was -9.9% (inactive).

As to `CN(C(=O)CC1C(=O)NCCN1Cc1ccc(F)cc1Cl)C1CCCCC1` (configuration not stated), the inhibition is -14.2% (inactive).

As for `COc1ccc(C(=O)N/N=C(\C)CC(=O)Nc2ccc(Cl)cn2)cc1`, the inhibition is 97.1% (active).

As to `CCN(CC)CCCNC(=O)c1cn(C)c2ccc(S(=O)(=O)N(C)C3CCCCC3)cc2c1=O`, the inhibition is -11.8% (inactive).

On to `c1ccc2sc(NN=C3CCCC3)nc2c1`, for which the inhibition is 72.4% (active).

Take `COc1ccc(CNC(=O)[C@H](Cc2c[nH]c3ccccc23)NC(C)=O)cc1OC`: the inhibition is -6.62% (inactive).

`Fc1cccc2ncnc(OCc3ccccc3)c12`: the inhibition was 5.51% (inactive).

For `Cc1cc(-c2n[nH]c(=S)n2-c2ccc(C)c(C)c2)no1`, the inhibition was 6.5% (inactive).

As to `Cc1cc(N2C(=O)C(O)=C(C(=O)c3ccc(C)o3)C2c2ccc(OCc3ccccc3)cc2)no1` (configuration not stated), the inhibition was -3.21% (inactive).

For the compound `Cc1n[nH]c(=O)nc1N/N=C/c1cccs1`, the inhibition is 29.8% (active).

For the compound `COc1ccc(S(=O)(=O)N2CCSCC2)cc1`, the inhibition is -9.94% (inactive).

With `Cc1cc(C)c2c(-c3ccc(F)cc3)c(C#N)c(=O)n(C)c2n1`, the inhibition is -4.95% (inactive).

As to `O=C(c1ccc2c(c1)OCO2)N1CCN(C(=O)c2ccco2)CC1`, the inhibition is 17% (inactive).

For `Cc1ccc(-c2nc3ccccc3[nH]2)cc1NC(=O)c1sc2ccccc2c1Cl`, the inhibition is -6.19% (inactive).

As to `COCc1c(C(=O)N/N=C\c2cccnc2)nnn1-c1nonc1N`, the inhibition was -0.307% (inactive).

For the compound `COc1cc2c(cc1OC)C(C(=O)NCc1ccco1)C1c3ccccc3CCN1C2=O` (configuration not stated), the inhibition is -23.5% (inactive).

`Cc1sc2ncn(CC(=O)NCCCC(=O)N(C)Cc3ccccc3)c(=O)c2c1C`: the inhibition is -9.55% (inactive).

Regarding `COc1ccc(CN2CCN(C(=O)CCC(=O)Nc3nnc(C(C)C)s3)CC2)cc1F`, the inhibition is -3.9% (inactive).

In the case of `COc1ccc(C2CC(=O)NC(=O)C2)cc1`, the inhibition is 1.04% (inactive).

As for `COc1ccc2c(c1)CCc1c(C(=O)N3CCCC3)noc1-2`, the inhibition was 55.2% (active).

As for `Cc1cc2c(c(=O)n1Cc1ccccc1)C1O[C@](CCCCN3C(=O)c4ccccc4C3=O)(Cc3ccccc31)O2`, the inhibition result was “inactive”.

With `Cc1ccc(CNC(=O)Cc2cn(C)c3ccccc23)cc1`, the inhibition is 12.6% (inactive).

As to `Cc1cccc(-n2c(O)c(C=NC34CN5CN(CN(C5)C3)C4)c(=O)[nH]c2=O)c1`, the inhibition was 19.9% (inactive).

Turning to `O=C1CCC(CCC(=O)N2CCCC(C(=O)c3ccc(Cl)cc3)C2)=NN1` (configuration not stated), the inhibition was 12.9% (inactive).

Regarding `O=C(Cc1ccccc1F)NC1CCSc2ccccc21` (configuration not stated), the inhibition is 8.44% (inactive).

Regarding `O=C(CN1C(=O)COc2ccccc21)Nc1ccc(F)cc1`, the inhibition is 74.4% (active).

Turning to `Cc1ccc(-c2nc(CSCC(=O)NC3CCN(Cc4ccccc4)CC3)c(C)o2)cc1`, the inhibition is 1.51% (inactive).

For `Cn1cc(S(=O)(=O)Nc2ccc(Cl)cc2Cl)c(=O)n(C)c1=O`, the inhibition was -4.85% (inactive).

For `Nc1nc(NCC2CCCO2)nc(Nc2ccccc2F)c1[N+](=O)[O-]` (configuration not stated), the inhibition is 3.33% (inactive).

Turning to `O=C(Nc1ccccc1-c1ccccc1)c1ccccc1[N+](=O)[O-]`, the inhibition is 2.33% (inactive).

As for `COc1ccc(CC(=O)Nc2nc(-c3ccc(F)c(F)c3)cs2)cc1OC`, the inhibition was -2.51% (inactive).

Consider `C=CCOc1ccccc1NC(=O)CN1C(=O)CNC1=O`, for which the inhibition was -4.23% (inactive).

With `CCOC(=O)CC1COCCN1C(=O)c1cc(COc2ccc(F)c(F)c2)on1` (configuration not stated), the inhibition is 72.8% (active).

On to `CCN(CC)CCN(C(=O)c1ccc(S(=O)(=O)N2CCOCC2)cc1)c1nc2cc3c(cc2s1)OCCO3`, for which the inhibition is 44.5% (active).

With `O=C(CCn1nnnc1CN1CCOCC1)N1CCC(c2ccccc2Cl)C1` (configuration not stated), the inhibition was 11% (inactive).

In the case of `COc1cc(C2C(C(=O)c3ccco3)=C(O)C(=O)N2c2cc(C)on2)ccc1OCc1ccccc1` (configuration not stated), the inhibition is -4.72% (inactive).

For `O=C(NCCO)C(=O)NCC(c1ccc2c(c1)OCO2)N1CCN(c2ccc(F)cc2)CC1` (configuration not stated), the inhibition is 17.7% (inactive).

Turning to `CC(NC(=O)c1ccccc1C(=O)O)c1ccc(-n2ccnc2)cc1` (configuration not stated), the inhibition is 14.3% (inactive).

As to `O=C(Nc1ccc(NC(=O)c2cccs2)cn1)c1ccco1`, the inhibition was 27.3% (inactive).

For `CCSc1nsc(NC(=O)Nc2cccc(C(C)=O)c2)n1`, the inhibition is 41.5% (active).

Turning to `Cc1ccc(N(C(=O)Cc2cccs2)C(C(=O)NCC2CCCO2)c2ccncc2)cc1` (configuration not stated), the inhibition was 59.4% (active).

For `COc1ccccc1NC(=O)Nc1nnc(Cc2ccc(F)cc2)s1`, the inhibition is 22.5% (inactive).

Take `CCCOc1cccc(C(=O)Nc2ccccc2C(=O)N2CCN(C)CC2)c1`: the inhibition was 1.15% (inactive).

With `Cc1ccc(S(=O)(=O)Oc2ccc(/C=N/NC(=O)c3ccncc3)cc2)cc1`, the inhibition is 9.5% (inactive).

For `COc1ccc(N2CCN(C(=O)CNC(=O)c3ccc(Br)o3)CC2)cc1`, the inhibition is -11.6% (inactive).

Take `COc1ccccc1N1CC(O)=C(c2nc3ccccc3s2)C1=N`: the inhibition was 31.4% (active).

Turning to `CC(=O)c1nn(-c2cccc(Br)c2)cc1C(=O)c1cccc2ccccc12`, the inhibition is -19.7% (inactive).

For `CCOc1ccccc1NC(=O)Cc1cccs1`, the inhibition was -4.91% (inactive).

As for `COc1ccc(NC(=O)CSc2nncc(=O)n2N)cc1OC`, the inhibition is -9.85% (inactive).

Take `C/C(=N\NC(=O)c1cccc([N+](=O)[O-])c1)c1cccnc1`: the inhibition is 11.6% (inactive).

As to `OCCCN1c2ccccc2Nc2nnc(-c3ccccc3)cc21`, the inhibition was 57.2% (active).

In the case of `COc1ccc2c(C)c(CCC(=O)NC3CC3)c(=O)oc2c1C`, the inhibition was 12.7% (inactive).

`O=C(CSc1nc2ccccc2o1)N1CCN(c2ccccc2)CC1`: the inhibition is -6.06% (inactive).

Take `O=C(CN1CCCCCC1)Nc1ccc(Cl)cc1F`: the inhibition was 1.73% (inactive).

`CCOc1ccc(C2/C(=C(/O)c3ccc4c(c3)CC(C)O4)C(=O)C(=O)N2CCCn2ccnc2)cc1` (configuration not stated): the inhibition was 14.2% (inactive).

On to `COc1ccc(C(C)NC(=O)C2CCCC2)cc1` (configuration not stated), for which the inhibition is -3.92% (inactive).

With `CC(=O)C1=C(C)NC(=O)NC1c1ccc2c(c1)OCO2` (configuration not stated), the inhibition was 2.18% (inactive).

For `COc1cccc(OCc2cc(C(=O)N3CCN(C(=O)c4ccco4)CC3)no2)c1`, the inhibition is 64.7% (active).

Take `CNC(=O)c1sc(Nc2ccc(OCc3ccccc3)cc2)nc1C`: the inhibition is 43.2% (inactive).

For `CCCNC(=O)NCc1ccc(N2CCCC2=O)cc1`, the inhibition is -8.65% (inactive).

In the case of `Cc1cc(C)nc(N2CCC(C(=O)Nc3ccc4c(c3)OCCO4)CC2)n1`, the inhibition was 51.5% (inactive).

On to `COc1ccc(-n2ncc3c(N4CCc5ccccc54)ncnc32)cc1`, for which the inhibition was 105% (active).

Regarding `CCC(C)Sc1nnc(-c2c[nH]c3ccccc23)n1CCOC` (configuration not stated), the inhibition was 11.2% (inactive).

For the compound `Cc1ccc(-n2c(C)cc(C(=O)CN3C(=O)C(=O)N(C4CCCC4)C3=O)c2C)cc1`, the inhibition was -11% (inactive).

For the compound `CCOC(=O)N1CCN(C(=O)CNC(=O)Cc2ccc(Cl)cc2)CC1`, the inhibition is -2.93% (inactive).

As for `CCOC(=O)n1c(SCC(=O)N(CC)CC)nc2ccccc21`, the inhibition is -11% (inactive).

`C[C@H]1CCC(=O)N([C@H](CSc2ccccc2)Cc2ccccc2)CC1`: the inhibition was 6.56% (inactive).

As for `N#CCC(=O)N/N=C/c1ccc(SCC(=O)Nc2ccccc2)o1`, the inhibition is 17.4% (inactive).

For the compound `CSc1ccccc1NC(=O)CN(C)CC(=O)Nc1cccc(Br)c1`, the inhibition was -0.946% (inactive).

In the case of `Cc1nn(CC(=O)NCCc2ccccc2)c(=O)c2cc3occc3n12`, the inhibition is -3% (inactive).

On to `COc1ccc(C(=O)/C=C/c2cccnc2)c(OC)c1`, for which the inhibition was 0.985% (inactive).

`CCOc1ccc(S(=O)(=O)N2CCC(c3ccccc3)CC2)cc1C(=O)O`: the inhibition was -1.98% (inactive).

Regarding `COc1ccccc1OCC(=O)O/N=C(\N)c1ccccn1`, the inhibition was 55.8% (active).

Regarding `CC/C(=N\NC(=O)c1c(C)nc2ccccn12)c1ccc(Cl)cc1`, the inhibition was -1.53% (inactive).

For `O=C(c1c(Cl)cccc1Cl)N1CCN(c2cccc3[nH]ccc23)CC1`, the inhibition is -6.91% (inactive).

On to `O=C(Nc1ccc(N2CCOCC2)nc1)c1c(F)cccc1F`, for which the inhibition was 55.5% (active).

As for `Cc1ccnc(NC(=O)c2ccoc2C)c1`, the inhibition was 62.3% (active).

One may read the inhibition as the change of the read-out against control, counted positive when it falls.
